Peg3 prom inh: reduces Peg3 promoter-driven luciferase expression in HeLa | AID 588405 | inhibition, % at 20 µM | HeLa PEG-Prom luciferase reporter, luminescence, overnight | 1.7% of 360,000 active;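 active = inhibition of at least 50% at 20 µM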
KKLEB tox: reduces viability of KKLEB cystic fibrosis airway cells; 0.36% of 360,000 active; activity change (cytotoxicity), % at 5 µM; KKLEB CF airway cells viability, ATPlite luminescence, overnight; stronger effect = lower value; cells stimulated with P. aeruginosa culture filtrate;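 active = corrected activity change at or below -50% at 5 µM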
CF NFkB inh: blocks PAF-induced NF-kB reporter in cystic fibrosis cells | KKLEB NF-kB-GFP reporter, GFP fluorescence overnight | inhibition, % at 5 µM | 0.86% of 360,000 active | AID 588850;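 active = at least 50% inhibition at 5 µM, scaled per plate between neutral and stimulator controls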;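 note: PAF is a Pseudomonas aeruginosa culture filtrate used as stimulus; plate controls were PAF-stimulated DMSO wells for no effect and unstimulated DMSO wells for full effect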
HIF-2a block: blocks HIF-2a reporter activity; 786-0 RCC cells HIF-2a reporter, luciferase luminescence, overnight; AID 624352; inhibition, % at 18.8 µM; 0.72% of 360,000 active;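 active = inhibition of the luminescence signal of 40% or more relative to plate controls, in a single-dose primary screen at 18.75 µM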
TWEAK Fn14 block: blocks TWEAK-Fn14 interaction in a reporter cell assay; TWEAK-stimulated Fn14 reporter cells, luciferase luminescence, 8 h; inhibition, % at 10 µM; 2% of 360,000 active; AID 1159606; in the data active = inhibition above about 50%
TROY NFkB inh: inhibitors of TROY-dependent NF-kB signaling | Q293 LMP1-TROYcd NF-kB luciferase reporter, 4 h | inhibition, % at 10 µM | 0.98% of 360,000 active | AID 1347056;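 active = compounds whose plate-normalised and pattern-corrected inhibition of the luciferase reporter signal at the single screening dose is 50% or more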
The depositor's hits bear a star. Sampled rows, rich in hits. Any-hit rate of the full collection: about 4%.

How did CCOC(=O)N1CCN(C(=O)/C(=C/c2cccc3ccccc23)NC(=O)c2ccc(OC)cc2)CC1 do in these assays?
Peg3 prom inh: -35.0; KKLEB tox: 13.9; CF NFkB inh: -14.5; HIF-2a block: -113.7; TWEAK Fn14 block: 19.3; TROY NFkB inh: 56.0*

Results for COC(=O)[C@@]12C[C@@H](CC(=O)N3CCN(C(=O)c4ccco4)CC3)C(=O)N(Cc3ccc4c(c3)OCO4)C1=CCC(C)(C)C2 ?
HIF-2a block: 13.8

How did Cc1ccc(S(=O)(=O)Oc2cccc([N+](=O)[O-])c2)cc1 do in these assays?
Peg3 prom inh: -0.4; KKLEB tox: 4.4; CF NFkB inh: -5.9; HIF-2a block: -71.8; TWEAK Fn14 block: 4.9; TROY NFkB inh: -12.4

How did COC(=O)C1=C(C(=O)OC)[C@@H]2N(C)c3ccccc3[C@@]23C[C@@H](C(=O)OC)N(C(=O)c2ccc(Br)cc2)C3=N1 do in these assays?
Peg3 prom inh: 82.3*; KKLEB tox: -6.4; CF NFkB inh: 43.9; HIF-2a block: 0.9; TWEAK Fn14 block: 47.5; TROY NFkB inh: 20.4

What do the screens show for `O=C(OCCO)c1c(C2=CCCCC2)oc2c1C(OCCO)CCC2` (stereo not drawn)?
HIF-2a block: 9.3; TWEAK Fn14 block: 16.5; TROY NFkB inh: 9.8

What do the screens show for `COc1ccc2nc(SCC(=O)Nc3ccc4sc(C)nc4c3)c(C#N)cc2c1`?
Peg3 prom inh: -37.7; KKLEB tox: -61.6*; CF NFkB inh: 16.7; HIF-2a block: -59.1; TWEAK Fn14 block: -11.3; TROY NFkB inh: -18.4

Results for CNC(=O)c1sc(N2N=C3/C(=C/c4ccccc4)CCCC3C2c2ccccc2)nc1C (stereo not drawn) ?
Peg3 prom inh: 1.8; KKLEB tox: -19.1; CF NFkB inh: -2.1; HIF-2a block: 13.5; TWEAK Fn14 block: 58.4*; TROY NFkB inh: 30.0

How did Cc1ccc(C)c(S(=O)(=O)N2CCCOC2CNC(=O)C(=O)NC2CCCC2)c1 (stereo not drawn) do in these assays?
Peg3 prom inh: 10.3; KKLEB tox: -8.1; CF NFkB inh: 1.5; HIF-2a block: 10.8; TWEAK Fn14 block: 3.1; TROY NFkB inh: 4.2

What do the screens show for `O=C1CCCCCN1C(=O)c1ccccc1`?
Peg3 prom inh: 5.4; KKLEB tox: -4.4; CF NFkB inh: 9.7; HIF-2a block: -1.7; TWEAK Fn14 block: 10.5; TROY NFkB inh: 5.8

What do the screens show for `CSc1ccc(C2NN=C(c3ccccc3)S2)cc1` (stereo not drawn)?
Peg3 prom inh: -87.5; KKLEB tox: -61.0*; CF NFkB inh: -10.8; HIF-2a block: -85.2; TWEAK Fn14 block: 77.3*; TROY NFkB inh: 51.5*

What do the screens show for `COC(=O)c1ccc(C(=O)OC)c(NC(=O)CN2CCN(c3ccccc3OC)CC2)c1`?
Peg3 prom inh: 51.7*; KKLEB tox: 16.0; CF NFkB inh: -9.1; HIF-2a block: 36.8; TWEAK Fn14 block: 27.0; TROY NFkB inh: 16.8

Results for NC(COCc1ccccc1)c1csc(NC(=O)Nc2cccc(C(F)(F)F)c2)n1 (stereo not drawn) ?
Peg3 prom inh: 100.4*; KKLEB tox: -82.7*; CF NFkB inh: 85.5*; HIF-2a block: 11.6; TWEAK Fn14 block: -14.6; TROY NFkB inh: -1.4

Results for COC(=O)[C@]12CCCCC=C1N(CCC1=CCCCC1)C(=O)[C@H](CC(=O)NCc1ccccc1)C2 ?
HIF-2a block: -1.6; TWEAK Fn14 block: 16.8; TROY NFkB inh: 12.7

Results for CC(=O)c1ccc(NC(=O)c2ccc(C)c(S(=O)(=O)N3CCOCC3)c2)cc1 ?
Peg3 prom inh: -24.7; KKLEB tox: 2.9; CF NFkB inh: 0.3; HIF-2a block: -19.7; TWEAK Fn14 block: -6.3; TROY NFkB inh: -8.8

Results for Cc1ccc(-c2nn(-c3ccccc3)cc2CO)cc1 ?
Peg3 prom inh: -262.8; KKLEB tox: 5.1; CF NFkB inh: -2.4; HIF-2a block: -216.9; TWEAK Fn14 block: -2.6; TROY NFkB inh: -38.3

What do the screens show for `Cc1cccc(NS(=O)(=O)c2ccc(C)c(C(=O)NCC(c3cccs3)N(C)C)c2)c1` (stereo not drawn)?
Peg3 prom inh: -39.0; KKLEB tox: -15.4; CF NFkB inh: -1.1; HIF-2a block: -34.3; TWEAK Fn14 block: 4.2; TROY NFkB inh: -23.4

Results for CC(CNC(=O)CCCn1c(=O)c2cccn2c2cccnc21)c1ccccc1 (stereo not drawn) ?
Peg3 prom inh: -9.7; KKLEB tox: -1.7; CF NFkB inh: 2.3; HIF-2a block: 4.0; TWEAK Fn14 block: -46.0; TROY NFkB inh: -9.3
